An excerpt weighted towards active compounds, which were near 10% of everything screened.
FLuc inh – Photinus pyralis luciferase inhibition. Potency, µM (doses to about 115 µM), hits mostly inhibitors. purified P. pyralis luciferase, luminescence, biochemical. 76,000 tested, 2.5% active. AID 1347043. P08659; further: nearly all actives have a fitted effect of over 65% in size
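Luminescence read by CCD imager after adding enzyme (10nM final) to wells holding compound, titrated in qHTS. Substrates 10uM each D-luciferin and ATP; buffer 50mM Tris acetate pH 7.5, 10mM Mg acetate, Tween-20, BSA.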
hNpr1 antagonist – blocks ANP-stimulated signaling of human Npr1 receptor; P16066; HEK293 hNpr1 GloSensor cGMP, ANP-stimulated luminescence; Potency, µM (doses to about 46.3 µM), without a hit: at the top dose activity change, negative = inhibition, usual class: inhibitors; 76,000 tested, 1.6% active; AID 1347048; calls by dose curve; further: nearly all actives have a fitted effect of over 60% in size
Target sequence (P16066 whole entry, looked up): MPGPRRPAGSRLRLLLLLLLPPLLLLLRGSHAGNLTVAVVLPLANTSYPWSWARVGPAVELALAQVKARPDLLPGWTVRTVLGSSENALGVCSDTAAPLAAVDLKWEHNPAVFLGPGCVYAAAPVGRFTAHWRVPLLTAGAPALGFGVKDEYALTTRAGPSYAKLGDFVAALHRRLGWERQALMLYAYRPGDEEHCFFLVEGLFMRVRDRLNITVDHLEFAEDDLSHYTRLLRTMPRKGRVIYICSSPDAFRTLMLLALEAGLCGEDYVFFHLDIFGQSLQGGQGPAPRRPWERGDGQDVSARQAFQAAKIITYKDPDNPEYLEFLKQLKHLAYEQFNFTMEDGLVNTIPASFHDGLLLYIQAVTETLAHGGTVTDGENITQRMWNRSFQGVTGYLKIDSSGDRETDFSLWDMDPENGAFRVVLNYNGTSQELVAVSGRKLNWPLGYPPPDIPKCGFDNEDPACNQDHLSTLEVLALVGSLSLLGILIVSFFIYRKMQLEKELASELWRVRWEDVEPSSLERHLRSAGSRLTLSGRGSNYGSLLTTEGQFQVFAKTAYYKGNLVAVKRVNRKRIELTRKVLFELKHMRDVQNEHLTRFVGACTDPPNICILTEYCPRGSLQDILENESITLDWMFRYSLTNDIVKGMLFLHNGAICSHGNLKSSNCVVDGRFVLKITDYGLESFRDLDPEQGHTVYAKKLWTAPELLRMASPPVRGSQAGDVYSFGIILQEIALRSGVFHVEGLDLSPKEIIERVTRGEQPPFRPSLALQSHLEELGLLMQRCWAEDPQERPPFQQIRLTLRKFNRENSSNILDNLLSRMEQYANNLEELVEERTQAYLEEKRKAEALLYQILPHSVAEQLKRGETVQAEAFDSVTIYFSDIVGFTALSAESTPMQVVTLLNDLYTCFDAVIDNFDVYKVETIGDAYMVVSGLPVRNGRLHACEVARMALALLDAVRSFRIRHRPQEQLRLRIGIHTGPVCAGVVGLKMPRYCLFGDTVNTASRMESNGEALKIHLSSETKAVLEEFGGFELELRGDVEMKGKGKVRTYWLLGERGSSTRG
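Compound pre-incubated 30 min at room temperature on GloSensor-loaded HEK293 cells stably carrying hNpr1 and the pGS-40F cGMP biosensor. Stimulation uses hNppA at 0.1 nM final; luminescence is taken at baseline and 20 min post-agonist.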
HEK293 tox – HEK 293 cell cytotoxicity; HEK 293 viability, ATP luminescence (CellTiter-Glo), 48-72 h; Potency, µM (doses to about 115 µM), without a hit: top-dose activity change, negative = cytotoxicity, usual class: inhibitors; AID 1345083; 94,000 tested, 6.6% active; further: nearly all actives have a fitted effect of over 60% in size
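Read-out: CellTiter-Glo ATP luminescence. Cells: HEK 293, 250 cells/well. Exposure: 48 or 72 hr, 37 degree Celsius.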
GPT2 inh – blocks human glutamate pyruvate transaminase 2. Potency, µM (titrated, usually from 57.7 µM), for inactives: at the highest dose activity change, negative = inhibition, most hits filed as inhibitors. Q8TD30. 100,000 tested, 0.25% active. Recombinant GPT2, coupled pyruvate oxidase/HRP Amplex Red fluorescence. AID 1671188; further: nearly all actives have a fitted effect of over 60% in size
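Inhibition is scored from Amplex Red fluorescence generated when pyruvate oxidase and HRP act on pyruvate released by GPT2. Reactions contain 10ng/uL enzyme, 250uM a-KG and 2mM L-alanine and run 30 min at room temperature.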
NIH3T3 tox – kills NIH 3T3 cells; NIH 3T3 viability, CellTiter-Glo ATP luminescence, 48-72 h; Potency, µM (titrated, usually from 96.7 µM), for inactives: at the highest dose activity change, negative = cytotoxicity, usual class: inhibitors; 94,000 tested, 4.3% active; further: nearly all actives have a fitted effect of over 55% in size
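First NIH 3T3 cells are plated at 400 cells/well; next compound is pinned in; then plates incubate 48 or 72 hr at 37 °C; finally CellTiter-Glo is added and luminescence read after 10 min.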
Starred values were filed as active, the others as inactive; i = inactive; ? = inconclusive; / = not tested or not shown; ! = not confirmed by another sample; [ ] = remark or other dose. Unless noted, the call rests on the fitted dose curve; in most records, active means well fitted curve in the direction sought with a large enough effect; inconclusive means small, poorly fitted or top-dose-only effect, or another doubt; inactive means no such curve, though single readings can be large; an effect the other way counts as inactive or inconclusive. On the % scale 0 is the no-effect control and ±100 the full control effect; potency means the concentration at half of the fitted maximal effect.

SMILES | FLuc inh | hNpr1 antagonist | HEK293 tox | GPT2 inh | NIH3T3 tox
O=C(c1cccc(OC(F)(F)F)c1)N1CCN(c2cc(-c3ccc(F)cc3)[nH]n2)CC1 | i | ? | ? | -3% | 35µM*
O=C(NCc1cccnc1)[C@@H]1C[C@@H](c2ccc(F)cc2)N(Cc2ccccc2)C1 | i | 1%[70.6 µM] | ? | i | ?
CC1(CNc2ccccc2)COc2ccc(C(=O)NCCc3ccccc3)cc2N1 (centres undefined) | ? | 0%[70.6 µM] | ? | 5%[88.5 µM] | 28µM*
NC(=O)Cn1ccc2cc(OCC3CCN(c4cc(NC5CC5)ncn4)CC3)cnc21 | ? | 18µM* | 25µM* | 1%[88.5 µM] | ?
N#CC1CCN(C(=O)c2nc(-c3cc(Cl)cc(Cl)c3)c3ccccn23)CC1 | i | -4% | 25µM* | i | ?
Cc1ccc(-c2ccccc2CN2CCN([S+](C)(=O)[O-])CC2)cc1Cl | / | / | ? | -1% | ?
Cc1cc(C)cc(-c2ccc(CN3CCCC3C(=O)Nc3ccc(F)cc3)cc2)c1 (centres undefined) | / | / | ? | -3% | ?
Cc1cc(C[C@@H]2COC[C@@H]2NC(=O)c2ccc3nc(C)sc3c2)on1 | i | 5% | 5% | ? | i
NCc1ccc(-c2cc(F)cc(F)c2)cc1 | / | / | ? | 0%[88.5 µM] | 50µM*
CC1=C[C@@H](CNC(=O)c2cncnc2)[C@H](C(C)C)C[C@H]1Cc1nnc(-c2ccncc2)o1 | i | -19%[70.6 µM] | 79µM* | -5%[88.5 µM] | ?
O=C(c1ccc(OCCN2CCCCC2)cc1)c1c(-c2ccc(O)cc2)sc2cc(O)ccc12 | / | / | / | 8.9µM*! | /
Cc1cc(C)cc(Nc2nc(C)cc(=O)n2CC(=O)Nc2ccc(Br)cc2)c1 | i | ? | ? | ? | ?
Cc1nn(-c2ccccc2)c2c1C(C1CC1)N(C1CCN(C(=O)NC3CCCC3)C1)C2=O (centres undefined) | / | / | 45µM* | / | ?
COc1ccc2nc(NC(=O)Cn3nc4c(cc3=O)CCCC4)sc2c1 | ? | -2% | -23% | 2% | -2%
O=C(C1CCCN1C(=O)Nc1ccccc1)N1CCC(c2nc3ccncc3[nH]2)CC1 (centres undefined) | / | / | i | i | -6%
CNC(=O)c1cc(C)nc2onc(C3CCN(C(C)=O)CC3)c12 | / | / | -2%[172 µM] | / | -24%[138 µM]
Cc1csc(NC(=O)c2nc3c(o2)CCN(CC2CC2)CC3)n1 | 18µM* | -5%[70.6 µM] | -5%[172 µM] | -3%[88.5 µM] | ?
Cc1nn(-c2ccccc2)c2c1C(C1CC1)N(C1CCN(C(=O)c3ccccc3Cl)C1)C2=O (centres undefined) | / | / | 35µM* | / | 22µM*
COCC(=O)NC1CCN(Cc2ccc(-c3ccsc3)cc2)C1 (centres undefined) | / | / | ? | i | ?
COc1ccc(-c2noc([C@@H]3Cc4nc[nH]c4CN3Cc3cccs3)n2)cc1 | 71µM* | -17%[70.6 µM] | ? | -3%[88.5 µM] | 89µM*
COCCN1C(=O)CCc2cc(NC(=O)c3ccc(C)cc3C)ccc21 | 40µM* | 0% | ? | -15% | ?
O=C1[C@@H]2C[C@@H](CN2Cc2ccc(F)c(F)c2)Oc2ccccc2N1Cc1ccccn1 | i | -10%[70.6 µM] | ? | ? | ?
COc1ccc(NC(=O)C2(C)CCc3cnc(Nc4ccccc4)nc32)cn1 (centres undefined) | i | -19%[70.6 µM] | 100µM* | -4%[88.5 µM] | ?
CCC1Oc2ccc(NS(=O)(=O)c3ccc(C)c(F)c3)cc2CN(Cc2ccc(OC)cc2)C1=O (centres undefined) | i | -20% | ? | -20% | 25µM*
O=C(c1ccc(C(F)(F)F)cc1)N1CCC2(C1)C(=NC1CCCCC1)NC(=O)N2c1cc(F)cc(F)c1 (centres undefined) | / | / | -5% | i | 25µM*
SMILES | FLuc inh | hNpr1 antagonist | HEK293 tox | GPT2 inh | NIH3T3 tox
COc1ccc(CNC(=O)N2CCC(c3noc(-c4ccccc4)n3)C2)cc1 (centres undefined) | i | ? | 45µM* | i | ?
CC1CCCN(c2ncnc3c2CN(c2cccnc2)C(=O)CN3C)C1 (centres undefined) | i | 9% | -24% | -19% | -17%
Cc1noc(C)c1-c1cc2cc(CN(C)C)oc2c(NCc2cccnc2)n1 | i | 7%[70.6 µM] | ? | i | ?
COc1ccc2nc([C@H]3CCN(Cc4ccccc4)C3)[nH]c2c1 | 22µM* | -2%[70.6 µM] | ? | 0%[88.5 µM] | ?
CC(C)(C)C(=O)N1CCCC2(CNc3ncccc3[S+](=O)([O-])N2)C1 (centres undefined) | / | / | -14% | / | -17%
CCNCc1ccc(-c2ccc(Cl)cc2)o1 | i | 3% | ? | i | ?
COc1ccc(-c2ccc3ncc(Nc4cccc(O)c4)n3n2)cc1OC | i | -13%[70.6 µM] | 63µM* | -8%[88.5 µM] | ?
COc1ncccc1-c1cnc2[nH]cc(CC(=O)NC3CC3)c2c1 | i | -25%[70.6 µM] | ? | -3%[88.5 µM] | 25µM*
CC(C)N1C(=O)C2(CCN(C(=O)c3ccccc3F)CC2)C1c1ccccc1 (centres undefined) | / | / | -20% | i | ?
Cc1cccc(NC(=O)N2CCC(c3cc(-c4cccc(C)c4)n[nH]3)CC2)c1 | i | -15% | ? | ? | ?
CC1OC(O[C@H]2CC[C@@]3(C)C(CC[C@]4(C)C3CC=C3C5CC(C)(C)CC[C@]5(C(=O)OC5OC(CO)C(OC6OCC(OC7OCC(O)C(O)C7O)C(O)C6O)C(O)C5O)CC[C@]34C)C2(C)C)C(O)C(O)C1OC1OC(CO)C(O)C(OC2OC(CO)C(O)C(O)C2O)C1O (some centres undefined) | / | / | / | i[11.5 µM] | /
O=C(Cc1ccc(F)cc1)N1CCN(C(=O)c2nnn3c2COC(c2ccccc2)C3)CC1 (centres undefined) | i | -10% | -5% | ? | -6%
COC[C@@H]1CN(Cc2cccc(C(F)(F)F)c2)C[C@H]1C(=O)NC1CC1 | i | 1% | ? | i | -19%
Cn1ccc(NC(=O)[C@@H]2C[C@H](c3ccc(F)cc3)N(Cc3ccccc3Cl)C2)n1 | i | ? | 50µM* | -16%[88.5 µM] | ?
O=[S+]1([O-])c2cccnc2O[C@@H](COCc2ccccc2)CN1CCc1ccccc1 | / | / | ? | i | ?
CN(C)c1cccc(-c2cc(C(=O)NCCc3ccccn3)c3c(c2)ncn3C)c1 | i | -1%[70.6 µM] | ? | i | ?
CC(C)CN1CCN(c2cc(Cl)ncn2)C(=O)C1 | i | 18%[70.6 µM] | ? | -4%[88.5 µM] | -33%[138 µM]
O=C(NCC1CCCN(C(=O)c2ccsc2)C1)c1ccc(-c2ccccc2)cc1 (centres undefined) | ? | ? | 45µM* | i | ?
CCc1nn(-c2ccc(F)cc2)c(Oc2ccccc2)c1CCC(=O)N1CCCC1 | i | -27% | 45µM* | ? | ?
Cc1ccc(Nc2ccnc(N3CCCC(C(=O)N4CCN(c5ncccn5)CC4)C3)n2)cc1 (centres undefined) | / | / | 20µM* | -10% | ?
CC(=O)N1CCN(c2cc(-c3ccccc3)nc3c(C)noc23)CC1 | i | 1%[70.6 µM] | -18%[172 µM] | ? | 89µM*
CC(C)C[C@@H]1N[C@H](C(=O)NCC2CC2)Cc2cn(Cc3ccncc3)c3cccc1c23 | i | -16%[70.6 µM] | 35µM* | 3%[88.5 µM] | ?

Screening results: PubChem, National Center for Advancing Translational Sciences (NCATS)
